# In PubChem BioAssay (NCI):
# The panel holds about 83,000 compounds, 20% with a hit somewhere; the sample as a whole holds those more often.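 A percent growth of 40 corresponds to 60% growth inhibition; 0 means no net growth; -100 means all cells died. Active threshold: below 10.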 Unmarked numbers belong to inactive results. Calls of active or inactive are those of the source.
# Experiments:
# Experiment in all cases: NCI-60 one-dose screen, 48 h (100 = growth as untreated, 0 = no growth, -100 = all killed)
# NCI-H226 lung = conditions: 10 µM
# HOP-62 NSCLC = conditions: 10 µM unless noted
# HOP-92 NSCLC = conditions: 10 µM unless noted
# NCI-H522 lung = conditions: 10 µM
# A549/ATCC NSCLC = conditions: 10 µM unless noted
# 786-0 renal = conditions: 10 µM unless noted
# COLO 205 colon = conditions: 10 µM unless noted
# NCI-H322M lung = conditions: 10 µM unless noted
# NCI-H460 lung = conditions: 10 µM unless noted
Structure (SMILES),growth (NCI-H226 lung) [%],growth (HOP-62 NSCLC),growth (HOP-92 NSCLC),growth (NCI-H522 lung),growth (A549/ATCC NSCLC),growth (786-0 renal),growth (COLO 205 colon),growth (NCI-H322M lung),growth (NCI-H460 lung)
Cc1nn(-c2ccccc2)c2nc3nc4c(c(N)c3c(-c3ccc(Cl)cc3)c12)CCC4,94.1,101%,80.4%,102%,84.8%,74%,67%,–,–
C[C@@H](Oc1cc(-c2cnn(C3CC4(CNC4)C3)c2)cnc1N)c1c(Cl)ccc(F)c1Cl,–,49.9%,0.0528% (active),69.1%,19.6%,53%,5.17% (active),72.1%,15.9%
ONc1nc(NO)c2[nH]cnc2n1,82.8,83.9%,80.8%,97%,101%,86.9%,112%,–,86.7%
COc1ncc(F)c(OC)n1,101,94.3%,87%,97.5%,99.8%,102%,110%,–,108%
Cc1nc2cc(Nc3nc(Nc4ccc(F)cc4)nc(N4CCN(C)CC4)n3)ccc2n1Cc1ccccc1,65,58.2%,2.5% (active),-55.1% (active),7.21% (active),-83.1% (active),-55.5% (active),–,–
CC1(C)N=C(N)N=C(N)N1c1cccc(/C=C/C=C/c2cccc([N+](=O)[O-])c2)c1,76.9,104%,70.7%,27.6%,–,91.9%,29.7%,–,21.3%
C=C(C)COC(=O)c1ccccc1C(=O)OCC1(C)CO1 (stereo not drawn),102,102%,–,–,94.8%,105%,106%,–,108%
Clc1ccc2c(N3CCN(c4ccnc(NC5CCCCC5)n4)CC3)ccnc2c1,–,51.7%,40.6%,71.3%,54.4%,49.4%,-1.41% (active),98.8%,32%
O=C1CC2c3cc(-c4cc5ccccc5o4)ccc3CCN2C(=O)N1c1ccccc1 (stereo not drawn),93.5,82.9%,47.2%,69.9%,80%,92.8%,96.2%,–,–
CCCCC(=O)N/N=C/c1cc(I)cc(I)c1O,73.3,42.5%,48.7%,60.5%,46.6%,56.9%,57%,–,–
COc1ccc(-c2c3c(N)c4c(nc3nc3c2c(C)nn3-c2ccccc2)CCCCC4)cc1,99.4,84.6%,32.2%,50.2%,81.3%,79.2%,74.3%,–,82.8%
CCN(C(=O)c1ccc2c3c(cccc13)C=C2)c1ccccc1,93.3,99.8%,86.5%,79.1%,–,91.1%,119%,–,111%
O=C1C(Br)=C(c2ccccc2)C(=O)C(Br)=C1c1ccccc1,95.1,111%,92.1%,-61% (active),87.6%,95.7%,90.9%,–,99.5%
FC(F)(F)c1cc(CNc2nc(Cl)ncc2Br)cc(C(F)(F)F)c1,93.9,90.5%,71%,62.3%,–,84.6%,103%,–,95.6%
O=C(O)CCN1CCN(c2cccc(Cl)c2)CC1,104,97%,110%,127%,95.9%,104%,111%,–,106%
Cn1c(=O)c(S(=O)(=O)c2ccccc2)cc2ccc3c(cnn3-c3ccc(Cl)cc3)c21,55.6,87.3%,39.8%,-18.9% (active),65.5%,51.3%,100%,–,80.7%
FC(F)(F)c1cc(CNc2ncc(Br)c(Cl)n2)cc(C(F)(F)F)c1,90.3,90.2%,84.3%,74.2%,–,90.4%,98.4%,–,107%
CCCCCCCCCCCCSC1=CC(=O)C=CC1=O,91.5,82.2%,24.3%,-81.2% (active),92.3%,98.7%,107%,–,–
COc1cccc(-c2ccc3c(c2)C2CCN(Cc4ccccc4)C3C2)c1 (stereo not drawn),99.2,72.2%,41%,55.1%,71.2%,77.4%,79.3%,–,93.5%
COc1ccc(C2CC(c3cc(OC)c(OC)c(OC)c3)=NN2c2ccc(S(N)(=O)=O)cc2)cc1 (stereo not drawn),–,67.3%,27.8%,66.9%,44.5%,66.6%,75.6%,67.6%,58.8%
O=[N+]([O-])c1cc2c(cc1Br)C1C(C3C2C(Cl)(Cl)C(Cl)=C(Cl)C3(Cl)Cl)C(Cl)(Cl)C(Cl)=C(Cl)C1(Cl)Cl (stereo not drawn),86.7,92.2%,100%,83.1%,–,89.9%,110%,–,107%

Structure (SMILES),growth (NCI-H226 lung) [%],growth (HOP-62 NSCLC),growth (HOP-92 NSCLC),growth (NCI-H522 lung),growth (A549/ATCC NSCLC),growth (786-0 renal),growth (COLO 205 colon),growth (NCI-H322M lung),growth (NCI-H460 lung)
Cc1cc[n+](CCc2ccccc2)cc1,102,–,–,–,89.4%,–,–,–,–
C[C@@H](Oc1cc(-c2cnn(C3CC4(CCCNC4)C3)c2)cnc1N)c1c(Cl)ccc(F)c1Cl (stereo partly drawn),–,54%,-7.41% (active),23.6%,16.6%,25.2%,-30.9% (active),58.9%,0.489% (active)
C=CC[P+](c1ccccc1)(c1ccccc1)c1ccccc1,–,81.7%,25.4%,15.1%,69.6%,84.5%,32.8%,–,53.5%
CC(C)NCC(O)COc1ccc(CCOCC2CC2)cc1 (stereo not drawn),–,104%,–,118%,99.5%,100%,116%,106%,–
Clc1ccc(Nc2ccnc(N3CCN(c4ccnc5cc(Cl)ccc45)CC3)n2)cc1,–,47.4%,39.4%,35.1%,48.6%,48.4%,46.5%,48.6%,48.4%
COc1ccc(-c2nn(-c3ccc(NC(=O)c4ccc(Cl)c(Cl)c4)cc3)cc2-c2ccncc2)cc1Cl,–,6.02% (active),37.1%,54.3%,42.7%,-33% (active),-27.2% (active),69.1%,20.6%
CSc1ccc(OC(C)=O)cc1C,–,79.4%,97.2%,105%,101%,98.1%,104%,–,104%
CC1=C(C/C=C(\C)CCC[C@H](C)CCC[C@H](C)CCCC(C)C)C(=O)c2ccccc2C1=O,–,115%,111%,107%,103%,103%,110%,103%,–
FCOC(C(F)(F)F)C(F)(F)F,–,114%,120%,96.6%,99.1%,97.7%,117%,97.5%,111%
O=c1ccc2ccccc2o1,–,108%,–,94.3%,94%,105%,114%,115%,114%
O=C(c1ccccc1)C(Br)C(Br)c1cccc([N+](=O)[O-])c1 (stereo not drawn),–,–,65.1%,-68.8% (active),92.7%,90.1%,-95% (active),101%,90.2%
COc1cccc(OC(=O)c2ccccc2)c1OC(=O)c1ccccc1,–,61.7%,40%,–,78%,101%,108%,–,81.6%
CSc1nnc(-c2sc3nnc(-c4ccccc4)c(-c4ccccc4)c3c2O)o1,–,71.1%,–,96.6%,80.5%,88.7%,110%,–,56.7%
C(=C\c1ccccc1)/CN1CCN(C(c2ccccc2)c2ccccc2)CC1,–,99.6%,62.5%,93.5%,88.7%,95.3%,101%,–,96.5%
Cc1cc(Cl)c2c(Cl)ccc(Cl)c2n1,–,102%,93.7%,83%,95.4%,101%,114%,–,111%
CCSc1nnc2c3cc(Br)ccc3n(C)c2n1,–,82.7%,–,99.5%,–,102%,102%,101%,102%
Cc1cc(C)c(S(=O)O)c(C)c1,–,–,93.1%,101%,109%,112%,126%,124%,109%
Cc1nc2cc(Nc3nc(Nc4ccc(F)cc4)nc(N4CCCC4)n3)ccc2n1Cc1ccccc1,–,-22.5% (active),-12.3% (active),-4.13% (active),-0.672% (active),-21.7% (active),-72.6% (active),21.4%,-30.4% (active)
Cn1c2c(cc(S(=O)(=O)c3ccccc3)c1=O)CCc1c-2cnn1-c1ccccc1Cl,–,113%,90.8%,-72.1% (active),–,102%,113%,–,106%
C=CC(=O)N1CC2(CCC(n3nc(-c4ccc(Oc5ccccc5)cc4)c4c(N)ncnc43)CC2)C1,–,-2.62% (active),-66.4% (active),–,-78.7% (active),-87.7% (active),-11.6% (active),0.179% (active),-76.8% (active)
O=C(N/N=C/c1ccc(F)cc1)c1[nH]c2ccc(I)cc2c1-c1ccccc1,–,38%,22.5%,4.71% (active),–,28.3%,-40.1% (active),34%,1.78% (active)

Structure (SMILES),growth (NCI-H226 lung) [%],growth (HOP-62 NSCLC),growth (HOP-92 NSCLC),growth (NCI-H522 lung),growth (A549/ATCC NSCLC),growth (786-0 renal),growth (COLO 205 colon),growth (NCI-H322M lung),growth (NCI-H460 lung)
CN1CCc2cccc3c2C1Cc1ccc(O)c(O)c1-3 (stereo not drawn),–,87.8%,106%,39.5%,95.6%,86.2%,90.5%,109%,111%
Cc1ccc2c(c1)c(Sc1ccc(C(=O)NO)cc1)c1n2CN(C)CC1,–,33.7%,27.9%,–,1.5% (active),37.7%,14.1%,31.1%,7.16% (active)
NS(=O)(=O)c1cc(Br)c2c(c1)S(=O)(=O)NCN2,–,113%,93%,102%,101%,106%,114%,119%,–
C[C@H]1C(=O)C23CCC1C[C@@]21O[C@@H]2C(C)(C)C=CC(=O)C23COC1=O,–,101%,114%,93.2%,83.9%,109%,105%,105%,101%
COc1cc(C(=O)/C=C/c2c(-c3cccs3)nc3sccn23)cc(OC)c1OC,–,0.498% (active),-5.38% (active),-13% (active),-3.26% (active),-13.9% (active),-49.7% (active),8.06% (active),–
O/N=C/c1cccs1,–,94.3%,94%,106%,98%,102%,119%,–,108%
CCCCC(CCCC)(S(=O)(=O)CC)S(=O)(=O)CC,–,92.5%,87.6%,87.3%,94.3%,98.6%,103%,–,104%
Clc1ccc(C2=NN(c3ccccc3)[C@H](c3cn(-c4ccccc4)nc3-c3ccccc3)C2)cc1,–,108%,–,91.5%,97.8%,103%,114%,101%,108%
COc1nc2c(cc1S(=O)(=O)c1ccccc1)CCc1c-2cnn1-c1cccc(Cl)c1,–,90.7%,46.6%,75.6%,66.2%,72.8%,103%,–,80.6%
COc1ccc(-c2[nH]ncc2Nc2cc(OC)c(OC)c(OC)c2)cc1,–,51.7%,65.8%,12.7%,–,44.1%,-11.9% (active),48.7%,14.1%
CC(=O)Nc1ccc(S(=O)(=O)N/N=C\c2ccc(Cl)c(Cl)c2)cc1,–,100%,72.1%,–,93.8%,113%,109%,–,101%
OB(O)c1ccccc1,–,–,112%,103%,98.5%,103%,116%,111%,110%
COc1cc(/C=C/C(=O)C2=C(/C=C/c3ccc(O)c(OC)c3)NC(=O)NC2c2ccc(O)c(OC)c2)ccc1O (stereo not drawn),–,123%,88.9%,–,78.9%,100%,–,102%,89.1%
COC1(OC)C2(Cl)C=C(c3ccccc3)C1(Cl)C(Cl)=C2Cl (stereo not drawn),–,93.9%,77.7%,80.9%,99.8%,103%,108%,–,113%
Cc1ccc(S(=O)(=O)N2CCc3ccc(O)c4c3C2Cc2cc(Cl)ccc2-4)cc1 (stereo not drawn),–,69.2%,62.8%,18.4%,53.9%,88.2%,–,78.3%,–
COc1ccc2c(c1)c(=O)oc1c(C)c(OCC(C)=O)ccc12,–,118%,–,89.7%,85.1%,101%,128%,105%,103%
NC1=NC(c2ccccc2OS(=O)(=O)c2ccc(Br)cc2)n2c(nc3ccccc32)N1 (stereo not drawn),–,75.2%,-1.3% (active),82%,95.9%,–,91.8%,101%,97.6%
Cn1c2c(cc(S(=O)(=O)c3ccccc3)c1=O)CCc1c-2cnn1-c1cccc(Cl)c1,–,94.7%,44.8%,-81.2% (active),85.6%,92.1%,97.9%,–,101%
Cc1nc2cc(Nc3nc(N4CCCCC4)nc(N4CCOCC4)n3)ccc2n1Cc1ccccc1,–,44.5%,-28.2% (active),37.9%,-0.889% (active),10.9%,41%,–,4.87% (active)
O=S(=O)(OCCO)c1ccccc1,–,126%,101%,95.5%,97.2%,108%,118%,103%,113%
